Assay outcomes (PubChem BioAssay)
HT1080 IDH1KD tx – HT-1080 IDH1 knockdown cell toxicity (counter line); 360,000 compounds, 2% hits; Potency, µM (top dose mostly 46.1 µM), hits mostly cytotoxic; HT-1080 IDH1 knockdown viability, ATP luminescence, 48 h
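% activity derives from luminescence (CellTiter-Glo), normalised to DMSO and no-cell wells. HT-1080-IDH1KD cells, 750/well, had 48 h compound exposure at 37 °C.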
DT40 TDP1 no CPT – qHTS for Inhibitors of human tyrosyl-DNA phosphodiesterase 1 (TDP1): qHTS in cells in absence of CPT | DT40 Tdp1-/- hTDP1 cells, no CPT, ATP luminescence, 48 h | Potency, µM (highest dose often 46.2 µM), hits mostly inhibitors | 420,000 compounds, 15% hits; also: nearly all actives have a fitted effect of over 55% in size
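Chicken DT40 Tdp1-/- cells stably complemented with human TDP1 were seeded at 400 cells/well with DMSO in place of 20 nM camptothecin. After compound pinning, cells grew at least 48 hr at 37 °C; viability read by CellTiter-Glo luminescence.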
HT1080NT lethal – kills 2HG-producing HT-1080-NT fibrosarcoma cells | 360,000 compounds, 1.6% hits | Potency, µM (titrated, usually from 46.1 µM), most hits filed as cytotoxic | AID 686970 | HT-1080-NT fibrosarcoma viability, CellTiter-Glo ATP luminescence, 48 h;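 also: NT is the 2HG producing partner of a matched IDH1 knockdown line; nearly all actives have a fitted effect of over 55% in size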
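Viability by CellTiter-Glo luminescence after 48 h compound exposure at 37C of HT-1080-NT cells (750/well, RPMI, 5% FBS). % activity scaled between DMSO wells and medium-only wells, then curve-fitted and categorized by curve class.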
IL-1B inflam inh – inhibitors of inflammasome signaling (IL-1 beta secretion); THP-1 LPS/ATP IL-1B secretion, AlphaLISA, 16 h; active compounds read low; activity change, % at 57.5 µM; 360,000 compounds, 4.7% hits; AID 743279; in the data active = activity change below about -50%; inconclusive = mostly about -30% to -49%
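THP-1 cells pretreated 1 hr with compounds (up to 57.5 uM final), then stimulated with LPS (250 ng/mL final) plus ATP (1.25 mM final); secreted IL-1B measured by AlphaLISA after 16 hr, decreased signal indicating inhibition.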
TDP1 cell CPT – growth inhibition of DT40 Tdp1-/-;hTDP1 cells with camptothecin (screen for TDP1 inhibitors); 420,000 compounds, 12% hits; Potency, µM (doses to about 46.2 µM), usual class: inhibitors; chicken DT40 Tdp1-/-;hTDP1 cells + 20 nM CPT, ATP luminescence, 48 h; AID 686979; also: nearly all actives have a fitted effect of over 55% in size
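Chicken DT40 Tdp1-/- cells complemented with human TDP1, 400 cells/well, exposed to compounds plus 20 nM camptothecin for at least 48 h at 37 C; viability read as ATP content by CellTiter-Glo luminescence.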
uPA surface inh – inhibitors of cell surface uPA generation. cell surface uPA generation assay, qHTS. Potency, µM (top dose mostly 38.3 µM), hits mostly inhibitors. 330,000 compounds, 0.31% hits; active = well fitted inhibition curve with a large enough effect; inconclusive = small, poorly fitted or top-dose-only effect; inactive = no such curve, though single readings can be large or run the other way; tested in mouse RAW 264.7 cells; also: nearly all actives have a fitted effect of over 55% in size
Of the large screens only hits and unclear results are named; the others gave an inactive call. An excerpt weighted towards active compounds, which were near 19% of everything screened. Unless noted, calls follow the shape of the dose curve; as a rule, active = well fitted curve in the direction sought with a large enough effect; inconclusive = small, poorly fitted or top-dose-only effect, or another doubt; inactive = no such curve, though single readings can be large; an effect the other way counts as inactive or inconclusive.

COc1ccc(NS(=O)(=O)c2ccc3[nH]c4c(c3c2)CCCCC4)cc1	DT40 TDP1 no CPT 23µM, TDP1 cell CPT 16µM (no result: HT1080 IDH1KD tx, HT1080NT lethal, IL-1B inflam inh, uPA surface inh)
COC(=O)c1ccccc1NC(=S)N(Cc1ccc2c(c1)OCO2)Cc1cc2cc(C)ccc2[nH]c1=O	DT40 TDP1 no CPT inconclusive, TDP1 cell CPT 21µM
CC(=O)Nc1ccc(NC(=O)C(C)OC(=O)c2ccc3[nH]c(C)c(C)c3c2)cc1 (centres undefined)	none
CC(=O)Nc1ccc(SC[C@H](Cc2ccccc2)N2CC[C@@H](O)CCC2=O)cc1	none
Cc1cccc(N2CCN(C(=O)c3ccncc3)CC2)c1C	HT1080 IDH1KD tx 13µM, DT40 TDP1 no CPT 21µM, HT1080NT lethal 9.2µM, TDP1 cell CPT 21µM
FC(F)(F)Oc1ccccc1C(c1nnnn1Cc1ccccc1)N1CCN(C/C=C/c2ccccc2)CC1 (centres undefined)	DT40 TDP1 no CPT inconclusive, IL-1B inflam inh -55, TDP1 cell CPT inconclusive (no result: uPA surface inh)
CC(=O)N1c2ccc(S(=O)(=O)NCCc3ccccc3)cc2CC1C (centres undefined)	HT1080 IDH1KD tx inconclusive, DT40 TDP1 no CPT 12µM, HT1080NT lethal inconclusive, TDP1 cell CPT inconclusive
COc1ncc2nc(CCc3ccccc3)c(=O)n(CCc3ccccc3)c2n1	TDP1 cell CPT inconclusive (no result: HT1080 IDH1KD tx, HT1080NT lethal, IL-1B inflam inh, uPA surface inh)
COc1ccc(C(=O)N2CCN(c3cccc(C)c3C)CC2)cc1S(=O)(=O)NC1CC1	DT40 TDP1 no CPT 23µM, TDP1 cell CPT inconclusive
CCNc1ncc2nc(-c3cn(C)c4ccccc34)c(=O)n(-c3ccccc3)c2n1	none (no result: HT1080 IDH1KD tx, HT1080NT lethal, IL-1B inflam inh, uPA surface inh)
O=C(Cc1ccccc1)NNS(=O)(=O)c1ccccc1[N+](=O)[O-]	none
CC(C)(C)c1ccc(NC(=O)c2c(F)cccc2Cl)cc1	DT40 TDP1 no CPT 3.3µM, TDP1 cell CPT 10µM
Cc1ccc(NC(=O)C2CCCN(c3ncnc4c3nc3n4CCCCC3)C2)cc1Cl (centres undefined)	HT1080 IDH1KD tx inconclusive, DT40 TDP1 no CPT 20.6µM, TDP1 cell CPT inconclusive
OC1(CN2CCOCC2)C2CN3CCN(C2)CC1(c1ccccc1)C3 (centres undefined)	DT40 TDP1 no CPT inconclusive, TDP1 cell CPT 29µM
CC(C)CC1C2C(=O)N(c3ccccc3)C(=O)C2ON1c1ccccc1 (centres undefined)	none
C[C@H](CO)N1C[C@H](C)[C@@H](CN(C)C(=O)c2cc(-c3ccccc3)on2)OCc2cn(nn2)CCCC1=O	none (no result: uPA surface inh)
Cn1c(=O)n(C)c2cc([N+](=O)[O-])c(N3CCN(S(C)(=O)=O)CC3)cc21	none
Nc1nc2cc(Cl)ccc2cc1C(=O)NCCCc1ccccc1	DT40 TDP1 no CPT 15µM, HT1080NT lethal inconclusive, TDP1 cell CPT inconclusive (no result: uPA surface inh)
CN(NC(=O)c1ccc(Cl)cc1)c1nc(-c2ccccc2)nnc1C(F)(F)F	DT40 TDP1 no CPT 14.6µM, TDP1 cell CPT 20.6µM
CCC(Sc1nc2ccncc2[nH]1)C(=O)Nc1cc(Cl)ccc1C (centres undefined)	DT40 TDP1 no CPT 18µM, TDP1 cell CPT 29µM
Cn1cnc(S(=O)(=O)N2CCCC(C(=O)NCc3ccc(F)cc3)C2)c1 (centres undefined)	none (no result: HT1080 IDH1KD tx, HT1080NT lethal, IL-1B inflam inh, uPA surface inh)
Nc1ncnc2c1ncn2[C@H]1C[C@H](O)[C@@H](CO)O1	DT40 TDP1 no CPT inconclusive, TDP1 cell CPT 6.51µM
COc1ccc(N2CCN(C(c3ccccc3)c3nnnn3Cc3ccccc3)CC2)cc1 (centres undefined)	DT40 TDP1 no CPT 16µM, TDP1 cell CPT inconclusive (no result: HT1080 IDH1KD tx, HT1080NT lethal, IL-1B inflam inh, uPA surface inh)
CC(C)NC(=O)c1ccc(COc2cccc3ccccc23)o1	DT40 TDP1 no CPT 18.4µM, TDP1 cell CPT inconclusive (no result: uPA surface inh)
CC(=O)N1CCC2(CCCN(c3ccccn3)C2)CC1	TDP1 cell CPT inconclusive (no result: HT1080 IDH1KD tx, HT1080NT lethal, IL-1B inflam inh, uPA surface inh)
O=C1CCCC2=C1C(c1ccc3c(c1)OCO3)c1c([nH]n(-c3ccccc3)c1=O)N2 (centres undefined)	DT40 TDP1 no CPT 13µM (no result: uPA surface inh)
CCc1ccc(NC(=O)[C@H](CSCc2ccccc2)N2Cc3ccccc3C2=O)cc1	DT40 TDP1 no CPT inconclusive (no result: HT1080 IDH1KD tx, HT1080NT lethal, IL-1B inflam inh, uPA surface inh)
